This is an account of results in article PMC7862700, “An all-to-all approach to the identification of sequence-specific readers for epigenetic DNA modifications on cytosine”.

Holding throughout (assay): DAPPL (digital affinity profiling via proximity ligation, sequencing); 10 mM Tris-HCl pH 7.5, 50 mM NaCl, 1 mM DTT, 4% glycerol, room temperature, 30 min; GST-TFs on glutathione beads, 16-mer random dsDNA library, 0.1% formaldehyde crosslink after washing; high values mean tight binding
What all share (conditions): protein: recombinant; tags: N-terminal GST; dsDNA, one strand shown

Assay [1] deals with T1, ERF (Homo sapiens, UniProt P50548 1-548).
T1 sequence: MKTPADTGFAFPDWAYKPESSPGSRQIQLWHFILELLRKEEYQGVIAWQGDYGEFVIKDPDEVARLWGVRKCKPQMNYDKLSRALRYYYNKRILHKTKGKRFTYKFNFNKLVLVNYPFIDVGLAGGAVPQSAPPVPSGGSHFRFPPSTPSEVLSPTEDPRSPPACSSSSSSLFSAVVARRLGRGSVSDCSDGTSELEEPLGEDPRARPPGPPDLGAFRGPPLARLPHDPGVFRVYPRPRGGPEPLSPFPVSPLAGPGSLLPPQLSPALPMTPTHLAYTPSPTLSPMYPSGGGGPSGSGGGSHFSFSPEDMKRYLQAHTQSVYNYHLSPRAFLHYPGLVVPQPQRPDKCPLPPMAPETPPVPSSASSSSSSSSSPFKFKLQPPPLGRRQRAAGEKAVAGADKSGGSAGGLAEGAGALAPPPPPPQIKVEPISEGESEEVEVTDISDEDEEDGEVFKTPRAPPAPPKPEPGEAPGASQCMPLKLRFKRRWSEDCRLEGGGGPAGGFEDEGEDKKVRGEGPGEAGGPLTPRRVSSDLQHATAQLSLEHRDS
A digest of the protocol:
(§1)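 Pools were built from human transcription factors expressed in yeast as GST fusions, captured on glutathione beads and DNA-barcoded, along with a tag-only sample. Incubation with 200 nmole of a 16-mer random double-stranded DNA library lasted 30 min at room temperature in Tris/NaCl/DTT/glycerol buffer, and was followed by washing, 0.1% formaldehyde crosslinking, proximity ligation, PCR amplification and Illumina NextSeq500 sequencing. Binding signal is the quotient of each hexamer's read frequency for a factor and its frequency for the tag-only sample.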

Assay [2] deals with T2, ETV3L (Homo sapiens, UniProt Q6ZN32 1-361).
T2 sequence: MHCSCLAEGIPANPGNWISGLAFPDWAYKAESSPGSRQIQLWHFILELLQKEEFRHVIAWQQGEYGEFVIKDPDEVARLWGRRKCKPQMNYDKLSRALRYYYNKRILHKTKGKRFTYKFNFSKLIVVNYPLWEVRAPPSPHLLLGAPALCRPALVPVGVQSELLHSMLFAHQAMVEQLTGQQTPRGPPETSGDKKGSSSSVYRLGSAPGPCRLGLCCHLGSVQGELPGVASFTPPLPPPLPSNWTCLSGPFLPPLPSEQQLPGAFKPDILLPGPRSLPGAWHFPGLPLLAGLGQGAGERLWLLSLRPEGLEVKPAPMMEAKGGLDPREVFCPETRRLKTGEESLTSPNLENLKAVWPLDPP
The method, boiled down:
as §1

Assay [3] has as its target T3, ETS2 (Homo sapiens, UniProt P15036 1-469).
T3 sequence: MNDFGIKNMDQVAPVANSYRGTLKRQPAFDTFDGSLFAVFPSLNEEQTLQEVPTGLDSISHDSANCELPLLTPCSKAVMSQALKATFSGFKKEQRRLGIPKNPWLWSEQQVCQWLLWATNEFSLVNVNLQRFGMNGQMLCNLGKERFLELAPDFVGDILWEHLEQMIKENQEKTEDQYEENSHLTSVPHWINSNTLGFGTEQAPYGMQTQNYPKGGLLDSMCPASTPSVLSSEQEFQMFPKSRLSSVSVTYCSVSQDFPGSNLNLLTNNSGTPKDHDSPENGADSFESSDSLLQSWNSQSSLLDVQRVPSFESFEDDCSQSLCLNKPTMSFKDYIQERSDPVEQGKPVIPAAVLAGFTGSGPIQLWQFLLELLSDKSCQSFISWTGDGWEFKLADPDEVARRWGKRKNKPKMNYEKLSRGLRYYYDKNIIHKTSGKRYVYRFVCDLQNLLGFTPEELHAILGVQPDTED
The method, boiled down: as §1

Assay [4] concerns the target T4, SPDEF (Homo sapiens, UniProt O95238 1-335).
T4 sequence: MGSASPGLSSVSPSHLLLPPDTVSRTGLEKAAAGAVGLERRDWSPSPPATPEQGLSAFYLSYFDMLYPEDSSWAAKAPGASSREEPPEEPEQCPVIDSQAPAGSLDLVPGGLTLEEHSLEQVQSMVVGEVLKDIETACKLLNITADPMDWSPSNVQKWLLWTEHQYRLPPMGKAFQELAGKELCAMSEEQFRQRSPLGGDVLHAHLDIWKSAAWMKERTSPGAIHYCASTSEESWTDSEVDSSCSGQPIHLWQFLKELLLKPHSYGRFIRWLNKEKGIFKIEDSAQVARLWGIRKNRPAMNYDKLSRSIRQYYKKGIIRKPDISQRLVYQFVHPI
The method, boiled down:
as §1

Assay [5] addresses T5, ETV7 (Homo sapiens, UniProt Q9Y603 1-341).
T5 sequence: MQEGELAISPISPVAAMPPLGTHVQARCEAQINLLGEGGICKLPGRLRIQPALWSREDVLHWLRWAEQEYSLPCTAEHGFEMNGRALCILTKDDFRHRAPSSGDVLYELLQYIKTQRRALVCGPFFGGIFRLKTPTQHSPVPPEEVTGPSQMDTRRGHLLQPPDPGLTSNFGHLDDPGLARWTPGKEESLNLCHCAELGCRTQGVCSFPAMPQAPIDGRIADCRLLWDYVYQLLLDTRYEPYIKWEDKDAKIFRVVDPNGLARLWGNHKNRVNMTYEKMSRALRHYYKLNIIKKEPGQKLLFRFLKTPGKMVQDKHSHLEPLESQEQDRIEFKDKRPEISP
The method, boiled down:
as §1

Assay [6] deals with T6, ELF5 (Homo sapiens, UniProt Q9UKW6-2 1-255).
T6 sequence: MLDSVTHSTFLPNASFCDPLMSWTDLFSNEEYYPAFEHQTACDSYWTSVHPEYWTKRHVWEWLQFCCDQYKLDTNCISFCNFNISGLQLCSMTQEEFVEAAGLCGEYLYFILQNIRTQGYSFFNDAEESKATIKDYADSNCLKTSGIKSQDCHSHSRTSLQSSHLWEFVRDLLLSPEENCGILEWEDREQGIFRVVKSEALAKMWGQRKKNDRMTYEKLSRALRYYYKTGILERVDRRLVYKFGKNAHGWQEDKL
The method, boiled down: as §1

Assay [7] has as its target T7, ETV3 (Homo sapiens, UniProt P41162-2 1-143).
T7 sequence: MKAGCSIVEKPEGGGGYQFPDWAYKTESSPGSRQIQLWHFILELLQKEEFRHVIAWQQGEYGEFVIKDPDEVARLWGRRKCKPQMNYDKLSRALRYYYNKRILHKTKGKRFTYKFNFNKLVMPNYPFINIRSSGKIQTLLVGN
The method, boiled down:
as §1

Assay [8] deals with ETV6 (Homo sapiens, UniProt P41212 1-452). A digest of the protocol:
as §1

Sequence of ETV6 (P41212 whole entry): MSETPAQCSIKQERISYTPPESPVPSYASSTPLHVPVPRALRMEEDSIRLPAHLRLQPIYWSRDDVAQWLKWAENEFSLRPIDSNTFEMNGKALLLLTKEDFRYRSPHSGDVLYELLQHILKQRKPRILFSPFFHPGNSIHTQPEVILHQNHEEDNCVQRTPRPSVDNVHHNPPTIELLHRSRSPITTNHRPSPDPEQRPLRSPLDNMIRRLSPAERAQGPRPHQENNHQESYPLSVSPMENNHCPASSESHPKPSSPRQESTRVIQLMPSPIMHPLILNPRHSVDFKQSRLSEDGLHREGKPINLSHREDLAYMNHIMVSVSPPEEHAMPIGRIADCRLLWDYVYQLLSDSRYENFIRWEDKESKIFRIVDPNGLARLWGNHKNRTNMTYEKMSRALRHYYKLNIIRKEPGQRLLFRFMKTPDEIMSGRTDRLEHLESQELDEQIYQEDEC

In the case of ACTGCA, the binding signal in assay [1] was 1.13 fold enrichment (6-mer frequency, TF over GST control); in assay [2] it was 1.17 fold enrichment (6-mer frequency, TF over GST control); in assay [3], 1.12 fold enrichment (6-mer frequency, TF over GST control); in assay [4], 1.13 fold enrichment (6-mer frequency, TF over GST control); in assay [5], 1.07 fold enrichment (6-mer frequency, TF over GST control); in assay [6], 1.01 fold enrichment (6-mer frequency, TF over GST control). Also, the binding signal in assay [7] is 1.17 fold enrichment (6-mer frequency, TF over GST control); in assay [8] it was 1.2 fold enrichment (6-mer frequency, TF over GST control).

Take TAAACC: the binding signal is 1.28 fold enrichment (6-mer frequency, TF over GST control) in assay [1]; 1.26 fold enrichment (6-mer frequency, TF over GST control) in assay [2]; 1.22 fold enrichment (6-mer frequency, TF over GST control) in assay [3]; 1.28 fold enrichment (6-mer frequency, TF over GST control) in assay [4]; 1.22 fold enrichment (6-mer frequency, TF over GST control) in assay [5]; 1.21 fold enrichment (6-mer frequency, TF over GST control) in assay [6]. Also, the binding signal in assay [7] was 1.26 fold enrichment (6-mer frequency, TF over GST control); in assay [8], 1.29 fold enrichment (6-mer frequency, TF over GST control).

As to GAAGAA, the binding signal in assay [1] was 1.02 fold enrichment (6-mer frequency, TF over GST control); in assay [2], 1.18 fold enrichment (6-mer frequency, TF over GST control); in assay [3], 1.16 fold enrichment (6-mer frequency, TF over GST control); in assay [4], 1.09 fold enrichment (6-mer frequency, TF over GST control); in assay [5] it was 1.16 fold enrichment (6-mer frequency, TF over GST control); in assay [6], 1.27 fold enrichment (6-mer frequency, TF over GST control). Besides, the binding signal in assay [7] is 1.12 fold enrichment (6-mer frequency, TF over GST control); in assay [8], 1.18 fold enrichment (6-mer frequency, TF over GST control).

As to TTTCCT, the binding signal in assay [1] was 2.28 fold enrichment (6-mer frequency, TF over GST control); in assay [2], 2.43 fold enrichment (6-mer frequency, TF over GST control); in assay [3] it was 2.44 fold enrichment (6-mer frequency, TF over GST control); in assay [4] it was 2.34 fold enrichment (6-mer frequency, TF over GST control); in assay [5], 2.31 fold enrichment (6-mer frequency, TF over GST control); in assay [6] it was 4.16 fold enrichment (6-mer frequency, TF over GST control). Also, the binding signal was 2.73 fold enrichment (6-mer frequency, TF over GST control) in assay [7] and 2.86 fold enrichment (6-mer frequency, TF over GST control) in assay [8].

As to CTATGT, the binding signal in assay [1] is 1.08 fold enrichment (6-mer frequency, TF over GST control); in assay [2] it was 1.06 fold enrichment (6-mer frequency, TF over GST control); in assay [3], 1.16 fold enrichment (6-mer frequency, TF over GST control); in assay [4], 1.12 fold enrichment (6-mer frequency, TF over GST control); in assay [5], 1.3 fold enrichment (6-mer frequency, TF over GST control); in assay [6], 1.1 fold enrichment (6-mer frequency, TF over GST control). The binding signal in assay [7] is 1.15 fold enrichment (6-mer frequency, TF over GST control).

For ACCTAT, the binding signal is 1.26 fold enrichment (6-mer frequency, TF over GST control) in assay [1]; 1.16 fold enrichment (6-mer frequency, TF over GST control) in assay [2]; 1.2 fold enrichment (6-mer frequency, TF over GST control) in assay [3]; 1.25 fold enrichment (6-mer frequency, TF over GST control) in assay [4]; 1.25 fold enrichment (6-mer frequency, TF over GST control) in assay [5]; 1.11 fold enrichment (6-mer frequency, TF over GST control) in assay [6]. Further, the binding signal in assay [7] is 1.17 fold enrichment (6-mer frequency, TF over GST control); in assay [8], 1.16 fold enrichment (6-mer frequency, TF over GST control).

With TTGGCC, the binding signal in assay [1] is 1.08 fold enrichment (6-mer frequency, TF over GST control); in assay [2], 1.09 fold enrichment (6-mer frequency, TF over GST control); in assay [3], 1.01 fold enrichment (6-mer frequency, TF over GST control); in assay [4], 1.06 fold enrichment (6-mer frequency, TF over GST control); in assay [5] it was 1.12 fold enrichment (6-mer frequency, TF over GST control); in assay [6], 1.02 fold enrichment (6-mer frequency, TF over GST control). In addition, the binding signal was 1.05 fold enrichment (6-mer frequency, TF over GST control) in assay [7] and 1.05 fold enrichment (6-mer frequency, TF over GST control) in assay [8].
